# Screens (PubChem BioAssay)
# This excerpt belongs to a sample that is enriched for hits.
# Pf Dd2 inh: Plasmodium falciparum Dd2 growth inhibition. P. falciparum Dd2 growth, SYBR Green, 72 h. Potency, µM (highest dose often 28.9 µM), actives largely listed as inhibitors. 4.3% of 120,000 active. AID 1347417; active means well fitted inhibition curve with a large enough effect; further: nearly all actives have a fitted effect of over 65% in size
#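 Readout: SYBR Green fluorescence, 485 nm excitation, 535 nm emission, after ~16 h lysis at 37C. Before that, Dd2-infected red cells (2.5% hematocrit) grew 72 h with compound, 29 uM top final concentration.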
# Numbers stand for hits; . = inactive; [ ] = another dose, or the depositor's remark.
SMILES,Pf Dd2 inh
CC(=O)N1CCN(C(=O)C[C@@H]2c3nc(-c4ccsc4)sc3C[C@@H]3[C@](C)(CO)[C@H](O)CC[C@]32C)CC1,.
CSCCC(=O)N1CCC2(CCCN(Cc3cccnc3)C2=O)C1 (configuration not stated),.
N#Cc1ccc(C(=O)N2CCCCCNC(=O)[C@@H]3CCC[C@@H]32)cc1,.
COCC1(CNCc2cnn(C)c2)C[C@@H](O)[C@@H](O)C1 (some centres not stated),.
CC(=O)Nc1ccc(CN2CCC(N3CCNC3=O)CC2)cc1,.
CCn1ncc(N2CCC(NC(=O)CCC3CCCC3)CC2)cc1=O,.
CCc1ccccc1N1CC(c2nc3ccccc3n2CCCCOc2ccccc2OC)CC1=O (configuration not stated),.
COc1cccc(C(=O)N2CCC(N3C[C@H](O)C[C@H]3C(=O)NCc3ccc(C)o3)CC2)c1,.
O=C(COc1ccccc1)NC1CCCc2c1[nH]c1ccccc21 (configuration not stated),.
COc1ccc(C(=O)N2CCOCC3(CN(Cc4ccccc4)C3)C2)cc1,.
CC(=O)Nc1ccc(C2(C(=O)NCc3ccccc3Cl)CCC2)cc1,.
Cc1cnc(C(=O)N2CCCn3nc(CCC(=O)NC(C)C)cc3C2)cn1,.
c1cc(Cn2ccc3c(N4CCOCC4)nc(-c4ccc5cn[nH]c5c4)cc32)ccn1,.
COCCN1CCCCCC(O)c2cc(C(=O)N3CCN(c4ncccn4)CC3)ccc21 (configuration not stated),.
O=S(=O)(NC[C@H]1Cn2ccnc2CO1)c1ccccc1,.
Cc1nc(C(=O)N2CCOc3c(O)cc(-c4cccc(Cl)c4)cc3C2)cs1,.
CCC1=C(C(=O)OC)C(c2cc(OC)ccc2OC)N2C(CC(=O)NC3CC3)=CSC2=N1 (configuration not stated),.
Cc1ccc(-n2c(=O)c3ccc(C(=O)NCc4ccccc4Cl)cc3n(CC(N)=O)c2=O)cc1,.
COc1ccc(C(=O)/C=C/c2cn(CC(O)CN3CCc4ccccc43)c3ccccc23)cc1 (configuration not stated),.
O=C(c1ccccc1)N1Cc2[nH]cnc2C[C@H]1c1nc(-c2ccncc2)no1,11µM
COC1CCOC2(CCN(C(=O)c3ccc(F)cc3)CC2)C1 (configuration not stated),.
Cc1nc([C@@H]2CN(C(=O)C(C)(C)C)C[C@H]2C(N)=O)n[nH]1,.
CN1CCN(c2nc3c(c(=O)[nH]2)CCN(Cc2ccc(F)c(F)c2)CC3)CC1,.[5.79 µM]
CC(C)c1nc2c(c(-c3ccc(O)cc3)n1)CCN(Cc1ccc(C(F)(F)F)cc1)CC2,1.8µM
CCOc1ccc(NC(=O)c2c(NCc3cccnc3)sc3c2CCC(C)C3)cc1 (configuration not stated),.
SMILES,Pf Dd2 inh
c1ccc(CCc2noc(-c3ccc(N4CCCOCC4)nc3)n2)cc1,.
Cc1cccc(NC(=O)c2c(NC(=O)c3ccccc3)sc3c2CCCC3)c1,.
O=C(N1CCN(C/C=C/c2ccccc2)CC1)C12CNCC1CNC2 (configuration not stated),.
Cc1cnc(-c2ccncc2)n1C1CCCN(C(=O)C2(c3ccccc3)CC2)C1 (configuration not stated),.
CN1C(=O)C2(CCN(S(=O)(=O)c3ccccc3)C2)c2ccccc21 (configuration not stated),.
Cc1nc(-c2c3n(c(=O)n(CC(=O)Nc4cccc(F)c4)c2=O)CCCCC3)no1,.
COc1ccc(-c2nn(-c3ccccc3)cc2CN2CCN(C)C(C)C2)c(F)c1 (configuration not stated),11µM
Cc1ccc(C)c(C(=O)c2c(N)c(-c3nc(-c4ccc5c(c4)OCO5)cs3)c3ccccn23)c1,8.9µM
Cn1cc(S(=O)(=O)N2CCCCC2)cc1C(=O)NCc1ccc(Cl)cc1,11.2µM
CCc1ccccc1Nc1cc(C(=O)NCCCN(C)C2CCCCC2)c2ccccc2n1,.
CC1(c2ccccc2)N(Cc2ccccc2F)C(=O)OC12CCN(Cc1ccc(C#N)cc1)CC2 (configuration not stated),.
COc1cccc(CC(=O)N2CCC(c3n[nH]c(=O)n3Cc3ccc(F)cc3)CC2)c1,.
CCCN(CCC)C(=O)C1CCCN(c2ncnc3onc(-c4ccc(F)cc4)c23)C1 (configuration not stated),.
CCn1nccc1C(=O)Nc1cccc(-c2nnc3n2CCCC3)c1,8.91µM
Fc1ccc(-c2ccc3ncc(Nc4ccccn4)n3n2)cc1,5.6µM
Cc1nc(CCNC(=O)C2CNCCO2)sc1C (configuration not stated),.
CC(C)OCc1cc(CN2CCN(c3cccc(C(F)(F)F)c3)CC2)c(O)c2ncccc12,1.41µM
CSc1cccc(NC(=O)Cn2nc3n(c2=O)CCCCC3)c1,.
O=C(CC1N=C2c3ccccc3N=C(SCC(=O)Nc3cccc(C(F)(F)F)c3)N2C1=O)NCc1cccs1 (configuration not stated),12.6µM
CCOc1ccc(NC(=O)c2ccc3c(c2)N(CC)C2CCCCN2C3=O)cc1 (configuration not stated),5.01µM
COCc1cc(C[C@@H]2C[C@H](NCC3CC3)C2(C)C)no1,.
Cn1c(=O)c2c(ncn2Cc2ccc(Cl)cc2)n(C)c1=O,.
Cc1ccc(S(=O)(=O)c2cn(C)c3cc(N4CCN(c5ccccc5)CC4)c(F)cc3c2=O)cc1,.
NC(=O)CN1C(=O)CO[C@H]2CN(Cc3ccc(Cl)cc3)C[C@H]21,.
O=C(c1cocn1)N1C[C@@H](COc2ccncc2)[C@H](c2ccccn2)C1,.
SMILES,Pf Dd2 inh
OC1(CN2CCCCC2)CCN(Cc2ccc(F)c(Cl)c2)C1 (configuration not stated),8.9µM
Cc1nn(C)c(C)c1S(=O)(=O)N1C[C@@H](NS(C)(=O)=O)[C@H](C(C)C)C1,.
COc1ccc(C(=O)N2CCC3(CC2)NC(=O)N(c2cccc(F)c2)N3)cc1F,.
CN(C)[C@H]1CCN(S(=O)(=O)c2ccsc2C(=O)O)C[C@H]1CCC(=O)O,.
CC(C)c1cccc(NC(=O)C2CCN(C(=O)c3ncn4c3COC(c3ccc(F)cc3)C4)CC2)c1 (configuration not stated),.
Cc1ccc(F)cc1S(=O)(=O)N1C[C@@H](C)[C@@](C)(O)C1,.
Cc1cnc(C2CCN(C(=O)NCC(C)C)C2)n1C(C)C (configuration not stated),.
Cc1nc2c(c(-c3ccc(O)cc3)n1)CN(Cc1ccccc1)CCC2,4.5µM
CCc1ccc(NC(=O)N2CCc3c(c4ccccc4n3C)C2)cc1,.
O=C(NCc1ccc(F)cc1)c1ccc2c(c1)CNCCO2,.
COc1cccc(CN2CCc3c(cc(C(=O)Nc4cccc(C)c4C)n3C)C2)c1,4.47µM
CCc1ccccc1N1CC(c2nc3ccccc3n2Cc2cccc(C)c2)CC1=O (configuration not stated),.
Cc1ccccc1NC(=O)CSc1nc2ccccc2c2nc(CCn3cncc3C)nn12,.
O=C(Cc1c[nH]c2ncc(-c3cn[nH]c3)cc12)NCc1cccnc1,11µM
CNC(=O)c1cc(-c2ccccc2F)cc2c1OCCN2Cc1cccnc1,.
CCC(C)NC(=O)c1ccc2c(c1)N(Cc1ccccc1)C(=O)c1ccccc1S2(=O)=O (configuration not stated),3.2µM
COc1ccc(C2NC(=O)N(Cc3nc(C4CC4)no3)C3=C2C(=O)OC3)cc1 (configuration not stated),.
